# ChEMBL document CHEMBL3988442, “University of Dundee, Small-Polar-MMV Screening Library” (2021)
# Out of some 48,000 compounds screened, about 13,000 (27%) showed an effect of 50% or more. The list shows a part of the results.
# Tested on: Wolbachia pipientis
# Experiment: Anti-Wolbachia Cell-Based Screen
# Format: functional
# Set-up: scale not given: in the data most compounds retested in dose-response had high values
# Conditions: 5 µM
row,Compound,Percent Effect [%]
1,COc1cccc(N2CCN(C(=O)C(C)Oc3ccccc3)CC2=O)c1 (stereo not given),9.152
2,CC(C)n1cc(C(=O)N2CCC(n3cc(C(C)(C)C)nn3)CC2)cn1,5.915
3,Cc1cc(C)c(NC(=O)Nc2cnn(CC(O)CN(C)C)c2)c(C)c1 (stereo not given),101.9
4,CN1CCOC(CNCc2coc(-c3cccc(F)c3)n2)C1 (stereo not given),69.38
5,CN1CCC[C@H]1c1nc(-c2cncnc2N)no1,-19.35
6,Cn1ccnc1CN1CCCC1Cn1cccn1 (stereo not given),107.8
7,CN1CCCC2(CCN(S(=O)(=O)c3c(Cl)nc4sccn34)C2)C1=O (stereo not given),-6.903
8,CN(CCO)Cc1nnc(C2CCN(C3CCCCC3)CC2)n1C,6.504
9,CCCc1cc(=O)n(CC(N)=O)c(-n2nc(C)cc2C)n1,12.11
10,CC(C)c1nccc(C2CC(=O)Nc3n[nH]c(C4CCC4)c32)n1 (stereo not given),111.7
11,Nc1ncc(C(=O)N2CCC(O)(CO)CC2)c(-c2ccccc2)n1,-11.61
12,CC(C)c1nnc(CNC2CCCN(Cc3noc(C4CC4)n3)C2)o1 (stereo not given),144.7
13,CS(=O)(=O)NC[C@]12COC[C@H]1CN(C(=O)c1ccccc1)C2,7.31
14,CN(Cc1ccncn1)C(=O)CCc1[nH]nc2c1CCCC2,105.8
15,CCCc1ccc(S(=O)(=O)NCCNC(=O)c2ccoc2)cc1,-13.27
16,Cc1ccnc2c1NC(=O)CN2C(=O)CCc1ccccc1,5.988
17,Cl.FC(F)Oc1ccc(CNCc2cc(Cl)c3c(c2)OCO3)cc1,-3.122
18,Cc1cccc(COc2ccccc2C(=O)N2CCC(C(N)=O)CC2)c1,0.1214
19,CCc1n[nH]c(C2CN(C(=O)c3cnc(C)cn3)CCO2)n1 (stereo not given),99.84
20,Cc1nn(C)c(C)c1S(=O)(=O)NCC(C)(O)c1ccc2c(c1)OCO2 (stereo not given),12.95
21,Cc1ccc(CN2CC[C@H]3OCC[C@@]3(C(=O)N3CCCO3)C2)o1.O=C(O)C(F)(F)F,102.1
22,CC(C)C1CN(C(=O)c2cc(F)cc3[nH]cnc23)CCS1 (stereo not given),102.4
23,C[C@@H]1CN(C2(C(=O)N3CCSCC3)Cc3ccccc3C2)C[C@H](C)O1,1.613
24,CNC(=O)C(C)(C)N1CCC[C@H]1C(=O)NCC(C)C.Cl,3.09
25,Cc1cccc(CN2C[C@H]3C[C@H](C(=O)NCc4cccnc4)[C@@H](C2)O3)c1.O=C(O)C(F)(F)F.O=C(O)C(F)(F)F,-0.193

row,Compound,Percent Effect [%]
1,CSc1nccc(N2C[C@@H]3CC[C@H](C2)N(CC2CCC2)C3=O)n1,23.13
2,O=C(CN1C(=O)CCC1=O)NCCc1nc(C2CC2)cc(C(F)(F)F)n1,102.8
3,COc1cccc(S(=O)(=O)Cc2noc(CC(C)C)n2)c1,-0.9778
4,CN(C)S(=O)(=O)N1CCC(C(O)c2ccc(Cl)cc2)CC1 (stereo not given),-7.887
5,CN1CCN(c2nc(O)cc(Cc3ccccc3F)n2)CC1,156.6
6,CN(C)CC1CN(Cc2cc(Cl)cc3cccnc23)CCO1 (stereo not given),-1.777
7,COCC(=O)Nc1ccc(C)cc1-c1nc(C2CC2)no1,104.3
8,O=C([C@H]1COC[C@H]2CN(c3ccncn3)C[C@H]21)N1CCCC1,-2.247
9,CN(C)C(=O)CO[C@H]1CN(Cc2ccc3c(c2)OCO3)[C@@H]2COC[C@H]12.O=C(O)C(F)(F)F,108
10,Cn1cccc1C(=O)N1CCC2(CC1)CCN2S(C)(=O)=O,-0.7561
11,CCc1noc(C(C)N2CCN(CCc3ccncc3)CC2)n1 (stereo not given),0.707
12,CC(C)N1C(=O)CC(NC(=O)c2cc(Cl)sc2Cl)C1=O (stereo not given),-12.95
13,Cc1nc(N2CCOCC2)nc(C)c1NC(=O)c1ccco1,3.58
14,CCC(CO)NC(=O)Cc1ccc(NC(=O)CC2=CCCCC2)cc1 (stereo not given),-16.18
15,NC(=O)c1cc2c(nc1CC1CCCCO1)CCC2 (stereo not given),-20.91
16,NC(=O)C1CN(Cc2c(O)ccc3oc4c(c23)CCCC4)CCO1 (stereo not given),-16.77
17,Cc1ccc(C)c(OC2CCN(C(=O)c3ccc(O)nc3)CC2)c1,-12.69
18,COC(=O)C1CCN(C(=O)c2ccc(C)c(NS(C)(=O)=O)c2)CC1,-2.362
19,CSCc1ccc(CNCCCN2CCOCC2)o1,3.399
20,COc1cc(NC(=O)N(C)CCC2CC2)ncn1,6.653
21,CS(=O)(=O)NCC1CCCN(c2ccc(C#N)cn2)C1 (stereo not given),7.798
22,CCc1nnc(CNC2CCN(c3ncnc4c(C)csc34)CC2)s1,6.605
23,CCS(=O)(=O)c1ccc(N2CCC(NC(C)=O)CC2)cc1,-5.151
24,O=C(c1cnc2c(cnn2C2CCCC2)c1)N1CCN(CCO)CC1,107.7
25,Cc1cc(N(C)Cc2cc(C(C)(C)C)n[nH]2)nc(-c2cccnc2)n1,-3.665
